In PubChem BioAssay AID540333 (Southern Research Specialized Biocontainment Screening …, 2011):
In all, about 10,000 compounds went through this assay and about 320 (3.2%) were called active. Shown is part of a subset that was picked to be rich in actives. Unmarked numbers belong to inactive results. Rule as the data show it: active = CPE inhibition mostly above about 9.1% (no sharp cut-off); inactive = mostly below about 7.2%.

experiment: Dengue virus cytopathic effect inhibitors, cell-based, CPE readout, HTS (AID 540333); settings: Dengue virus CPE inhibition in host cells, at 20 µM; hits give high values

| SMILES | CPE inhibition |
| --- | --- |
| CC(C)(C)[C@H]1C=C(C(=O)NCc2ccccc2)O[C@@H](OCCCCO)C1 | 0.655% |
| C/C(=N\Nc1ccc([N+](=O)[O-])cc1)c1ccc(-n2nncc2C)cc1 | inactive |
| COc1cc2c(cc1OC)CN(C(=S)Nc1c(C)cccc1C)CC2 | inactive |
| COc1ccccc1NC(c1cccnc1)c1ccc2cccnc2c1O (stereo not given) | 0.795% |
| CC(C)CC1Nc2ncnc(N3CCN(c4ccccn4)CC3)c2N(Cc2ccc(Cl)cc2)C1=O (stereo not given) | 9.66% (active) |
| O=C(/C=C\Nc1ccc(Br)cc1)c1cccnc1 | 0.09% |
| COc1ccc(S(=O)(=O)N2CCOCC2)cc1NC(=O)c1cc2c(s1)CCCC2 | 0.62% |
| O=C(c1cccc(S(=O)(=O)N2CCc3ccccc3C2)c1)N1CCN(c2ccccc2)CC1 | 3% |
| O=C(NCCc1nc2ccccc2[nH]1)c1ccc(Cl)c([N+](=O)[O-])c1 | 0.05% |
| Cc1ccc(NC(=O)c2ccc(OC(F)F)cc2)cc1S(=O)(=O)N(C)C | inactive |
| COC(=O)[C@@]12CCCCN1[C@H](c1ccc(-c3ccc(C(C)=O)cc3)c(OC)c1)[C@@H]1C(=O)N(C)C(=O)[C@@H]12 | 3.06% |
| CN(C)S(=O)(=O)c1cccc(NC(=O)COC(=O)/C=C/c2ccco2)c1 | inactive |
| N#Cc1ccc(NC(=O)CCc2nc3ccccc3s2)cc1 | inactive |
| C#Cc1ccc([C@@H]2C=C(C(=O)O)O[C@H](OCC)[C@H]2CCCO)cc1 | 1.06% |
| COc1ccc(NC(=O)CSc2ccccc2)cc1S(=O)(=O)N1CCCCC1 | inactive |
| CC(C)=NOC(=O)c1ccc(-c2ccccc2)cc1 | 0.26% |
| Nc1c(C(=O)c2ccc(Cl)cc2)sc2nc3c(cc12)CCC3 | 7.59% |
| O=C(c1cc([N+](=O)[O-])ccc1N1CCCCC1)N1CCCC1 | 0.545% |
| CC(NC(=O)COC(=O)[C@@H]1CCCN1S(=O)(=O)c1ccccc1F)C12CC3CC(CC(C3)C1)C2 (stereo not given in full) | inactive |
| O=C(NC1CCCC1)C(c1ccncc1)N(Cc1ccccc1)C(=O)c1ccc(-c2ccccc2)[nH]1 (stereo not given) | 3.1% |

| SMILES | CPE inhibition |
| --- | --- |
| COc1cc2c(cc1OC)CN(c1nc(CN3CCOCC3)nc3sc4c(c13)CCC(C)C4)CC2 (stereo not given) | inactive |
| COc1ccc(CCN(C)c2ccc(S(=O)(=O)N3CCCC3)cc2[N+](=O)[O-])cc1OC | inactive |
| O=C(c1ccc(COc2ccc(Cl)cc2)o1)N1N=C(C(F)F)CC1(O)C(F)F (stereo not given) | 3% |
| COc1ccc(CC(=O)NNc2ncnc3c2cnn3C)cc1 | inactive |
| Cc1ccc(-n2c(C)cc(/C=N\NC(=O)CC(=O)NC(C)C)c2C)cc1 | inactive |
| CN(C)c1cccc2c1C(=O)c1ccccc1C2=O | inactive |
| CCOCCCNC(=O)/C(C#N)=C/c1ccc(-c2ccc(S(=O)(=O)N3CCOCC3)cc2)o1 | 0.33% |
| Clc1ccc(C2[C@H]3CN(CC4CCCCC4)[C@H](c4ccccc4)C34CC2(c2ccccc2)C4)cn1 (stereo not given in full) | 4.18% |
| O=C(COC(=O)c1ccccc1Cl)NC(=O)NCc1ccccc1 | inactive |
| S=C(NCCc1ccccc1)NC1CC1 | inactive |
| COC(=O)C1=C(C)N(Cc2ccccc2)C(=O)N[C@H]1c1cccc(F)c1 | 0.125% |
| Cc1ccc(-c2cc(C(=O)N/N=C/c3ccco3)n[nH]2)s1 | inactive |
| O=C(CSc1nnc(-c2n[nH]c3ccccc23)n1-c1ccccc1)Nc1ccccc1Cl | 19% (active) |
| O=C(Nc1nc2ccccc2s1)c1cc(-c2ccco2)nc2ccccc12 | 5.33% |
| CCCCNc1c(-c2ccc(-c3cccc(Cl)c3)cc2)nc2ccc(Cl)cn12 | 9.97% (active) |
| COc1ccc(N(C(=O)CS(=O)CC(=O)Nc2ccc(F)cc2)C(C(=O)NC2CCCCC2)c2cccs2)cc1 (stereo not given) | 0.1% |
| COc1ccc(NC(=O)CN2C(=O)C(c3ccccc3)=NC23CCCCCC3)cc1OC | 0.935% |
| CC(C)(C)OC(=O)CNC(=O)c1[nH]cnc1C(=O)NC1CCN(C(=O)OC(C)(C)C)CC1 | inactive |
| COCc1nnc(NC(=O)c2cc(OC)c(OC)cc2[N+](=O)[O-])s1 | 0.875% |
| COC(=O)c1ccc(COc2cccc3c2CCN(Cc2cccc(C)c2)C3=O)o1 | 0.825% |

| SMILES | CPE inhibition |
| --- | --- |
| Cc1nc2ccccc2c(-c2ccccc2)c1CC(=O)O | 0.655% |
| CCn1c(C)nc2cc(C(=O)NNC(=S)Nc3ccc(Cl)cc3Cl)ccc21 | inactive |
| O=C(Nc1cccc(-c2cn3ccccc3n2)c1)c1cccs1 | 0.18% |
| C[C@]12C(=O)N(c3ccc(F)cc3)C(=O)N1[C@H]1c3ccccc3OC[C@@H]1[C@H]2c1ccccc1 | 1.73% |
| O=C(CSc1nc2ccccc2[nH]1)Nc1ccc2c(c1)CCC2 | 2.09% |
| O=C(OC(C(=O)Nc1ccc(Cl)cc1C(F)(F)F)c1ccccc1)c1c(Cl)cccc1Cl (stereo not given) | 21.7% (active) |
| COc1ccc(-c2nn(-c3ccccc3)cc2/C=C(/C#N)C(N)=O)cc1[N+](=O)[O-] | inactive |
| COc1cc(NC(=O)CN2C(=O)C(c3ccccc3)=NC23CCCCCC3)cc(OC)c1 | 14% (active) |
| CC(O)c1nc2ccccc2n1Cc1ccc([N+](=O)[O-])cc1 (stereo not given) | inactive |
| CCOC(=O)[C@H]1[C@H]2COc3ccccc3[C@@H]2N2C(=O)c3cc(C)ccc3NC(=O)[C@@]12C | 0.17% |
| COc1ccc(N(C(=O)CSCC(=O)Nc2cc(C)on2)C(C(=O)NC2CCCCC2)c2ccc(O)c(O)c2)cc1 (stereo not given) | inactive |
| CCn1cc(/C=C/C(=O)Nc2ccn(Cc3c(F)c(F)cc(F)c3F)n2)cn1 | inactive |
| CC(=O)c1ccc(NC(=O)/C=C/c2ccc(C)cc2)cc1 | 4.66% |
| Cc1ccc(C(=O)c2ccccc2C(=O)OCC(=O)NCCc2ccc(Cl)cc2Cl)cc1 | 22.8% (active) |
| COc1cc2c(cc1OC)C(=O)N1[C@H]3c4cc(Cl)ccc4OC[C@@H]3[C@H](c3ccccc3)[C@]1(C)C(=O)N2 | 16.3% (active) |
| COC(=O)c1c(NC(=O)CN(c2ccccc2)S(C)(=O)=O)sc2c1CCCC2 | 18% (active) |
| Cn1c2ccccc2c(=O)c2c(=O)n(C3CCCCC3)c(-c3ccco3)nc21 | 10.4% |
| C=CCNC(=O)c1onc(CSc2ccccc2)c1C(=O)NCC=C | 0.535% |
| Cc1cc2cc(CN(Cc3cccs3)C(=S)NCC3CCCO3)c(=O)[nH]c2cc1C (stereo not given) | 18.4% (active) |
| O=C(/C=C/c1ccc(Cl)cc1Cl)N(Cc1ccccc1)C1CCS(=O)(=O)C1 (stereo not given) | 38.5% (active) |
